# Where “and” joins values, the source holds several entries; their conditions need not be identical. Equal entries are not always repeated. Inconclusive results are not listed. A call without a number means that no potency is given here. Where a structure was tested more than once in an assay, its records may differ in their call. A number with no mark means an inactive call. Calls of active or inactive are those of the source. The call rests on the fitted dose curve; in most records, active means well fitted curve in the direction sought with a large enough effect; inconclusive means small, poorly fitted or top-dose-only effect, or another doubt; inactive means no such curve, though single readings can be large; an effect the other way counts as inactive or inconclusive.
# Key:
# CRL-7250 = normal cell line; assay: Cytotoxic Profiling of Annotated Libraries Using Quantitative High-Throughput Screening (AID 1296008); conditions: Five cell lines viability, CellTiter-Glo ATP luminescence, 48-72 h; max response: stronger effect = lower value; further: nearly all actives have a fitted effect of over 60% in size; further: potency means the concentration at half of the fitted maximal effect
# How it was run: (§1)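 Cells exposed to compounds for 48 or 72 hr at 37 degrees Celsius. Viability read as ATP-coupled luminescence with CellTiter-Glo after 10 min at room temperature.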
# HEK293 = assay: as above; conditions: Five cell lines viability, CellTiter-Glo ATP luminescence, 48-72 h; max response: stronger effect = lower value
# How it was run: as §1
# HaCat [1] = assay: as above; conditions: Five cell lines viability, CellTiter-Glo ATP luminescence, 48-72 h; max response: stronger effect = lower value
# How it was run: as §1
# KB-3-1 = assay: as above; conditions: Five cell lines viability, CellTiter-Glo ATP luminescence, 48-72 h; max response: stronger effect = lower value
# How it was run: as §1
# NIH3T3 [2] = assay: as above; conditions: Five cell lines viability, CellTiter-Glo ATP luminescence, 48-72 h; max response: stronger effect = lower value
# How it was run: as §1
# HACAT [3] = assay: qHTS assay to identify novel small-molecules to repurpose for Merkel cell carcinoma treatment (AID 1296009); conditions: MCC and control cell lines, CellTiter-Glo viability, 72 h; further: nearly all actives have a fitted effect of over 60% in size
# How it was run: (§2)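 Dose-response viability screen; 72 hr exposure at 37 degree celsius; CellTiter-Glo added, 10 min room temperature, luminescence read; RLUs scaled between no-cell and DMSO wells.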
# HEK293T = assay: as above; conditions: MCC and control cell lines, CellTiter-Glo viability, 72 h; series mostly up to 44.8 µM
# How it was run: as §2
# NIH3T3 [4] = assay: as above; conditions: MCC and control cell lines, CellTiter-Glo viability, 72 h; at 44.8 µM (top of the series) unless noted
# How it was run: as §2
# C33A = assay: Primary qHTS to identify gynecologic anti-cancer compounds using libraries of approved drugs and bioactive compounds (AID 1345084); conditions: Gynecologic cancer cell panel viability, ATPlite luminescence, 48 h; series mostly up to 57.5 µM; further: nearly all actives have a fitted effect of over 55% in size
# How it was run: (§3)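 In this quantitative HTS, cell killing is estimated from loss of ATP-dependent luciferase light. Cells see five compound concentrations over a 48 h exposure.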
# CAOV3 = assay: as above; conditions: Gynecologic cancer cell panel viability, ATPlite luminescence, 48 h; series mostly up to 57.5 µM
# How it was run: as §3
# CASKI = assay: as above; conditions: Gynecologic cancer cell panel viability, ATPlite luminescence, 48 h; series mostly up to 57.5 µM
# How it was run: as §3
# Es-2 = assay: as above; conditions: Gynecologic cancer cell panel viability, ATPlite luminescence, 48 h; series mostly up to 57.5 µM
# How it was run: as §3
# HeLa = assay: as above; conditions: Gynecologic cancer cell panel viability, ATPlite luminescence, 48 h; series mostly up to 57.5 µM
# How it was run: as §3
# [5] = at 44.8 µM (top of the series) unless noted
smiles,measurement,setting,value
C=CC(C)(C)C12CC3C(=O)NC(Cc4cnc[nH]4)C(=O)N3C1Nc1ccccc12 (stereo not drawn),max response,CRL-7250,-2.57%
same,outcome,HEK293,inactive
same,outcome,HaCat [1],inactive
same,outcome,KB-3-1,inactive
same,outcome,NIH3T3 [2],inactive
same,outcome,HACAT [3]; [5],inactive
same,Potency,HEK293T,inactive
same,outcome,NIH3T3 [4],inactive
same,Potency,C33A,inactive
same,Potency,CAOV3,inactive
same,Potency,CASKI,inactive
same,Potency,Es-2,inactive
same,Potency,HeLa,inactive
CCOc1ccc(-c2ccc(Cn3c(CC(C)(C)C(=O)O)c(SC(C)(C)C)c4cc(OCc5ccc(C)cn5)ccc43)cc2)cn1,max response,CRL-7250,-21.1% and -6.16%
same,max response,HEK293,-15.3%
same,outcome,HEK293,inactive
same,max response,HaCat [1],-15.9% and -11.2%
same,max response,KB-3-1,-5.24%
same,outcome,KB-3-1,inactive
same,max response,NIH3T3 [2],-6.34%
same,Potency,HEK293T,inactive
same,Potency,C33A,inactive
same,Potency,CAOV3,inactive
same,Potency,CASKI,inactive
same,Potency,Es-2,inactive
same,Potency,HeLa,inactive
CC(C)Nc1cc(-c2c[nH]c(C(=O)N[C@H](CO)c3cccc(Cl)c3)c2)c(Cl)cn1,max response,CRL-7250,-4.72%
same,Potency,HEK293,26.3 µM (active)
same,max response,HEK293,-74.1%
same,Potency,HaCat [1],2.59 µM (active) and 14.8 µM (active)
same,max response,KB-3-1,-26.9%
same,Potency,C33A,inactive
same,Potency,CAOV3,inactive
same,Potency,CASKI,inactive
same,Potency,HeLa,inactive
CCC(=O)NS(=O)(=O)c1ccc(-c2c(-c3ccccc3)noc2C)cc1,outcome,CRL-7250,inactive
same,outcome,HEK293,inactive
same,max response,HaCat [1],-10.3%
same,max response,KB-3-1,-21.2%
same,outcome,KB-3-1,inactive
same,outcome,NIH3T3 [2],inactive
same,Potency,HEK293T,inactive
same,outcome,NIH3T3 [4],inactive
same,Potency,C33A,inactive
same,Potency,CAOV3,inactive
same,Potency,CASKI,inactive
same,Potency,Es-2,inactive
same,Potency,HeLa,inactive
CCn1c2ccccc2c2cc(CNC)ccc21,max response,CRL-7250,-18% and 2.31%
same,Potency,HEK293,18.4 µM (active)
same,outcome,HaCat [1],inactive
same,max response,KB-3-1,-23.4%
same,outcome,KB-3-1,inactive
same,max response,NIH3T3 [2],-5.49%
same,outcome,NIH3T3 [2],inactive
same,outcome,HACAT [3]; [5],inactive
same,outcome,NIH3T3 [4],inactive
same,Potency,C33A,inactive
same,Potency,CAOV3,inactive
same,Potency,CASKI,inactive
same,Potency,Es-2,inactive
same,Potency,HeLa,inactive
CCN[C@@H]1C[C@H](N)[C@@H](O[C@H]2OC(CN)=CC[C@H]2N)[C@H](O)[C@H]1O[C@H]1OC[C@](C)(O)[C@H](NC)[C@H]1O,max response,CRL-7250,-13%
same,outcome,CRL-7250,inactive
same,max response,HEK293,-0.314%
same,outcome,HaCat [1],inactive
same,max response,NIH3T3 [2],-0.755% and 2.29%
same,outcome,HACAT [3]; [5],inactive
same,Potency,C33A,inactive
same,Potency,CAOV3,inactive
same,Potency,CASKI,inactive
same,Potency,Es-2,inactive
same,Potency,HeLa,inactive
Cc1cc(Nc2ncc(Cl)c(Nc3ccccc3S(=O)(=O)C(C)C)n2)c(OC(C)C)cc1C1CCNCC1,max response,CRL-7250,-10.6%
same,Potency,HEK293,8.2 µM (active) and 4.17 µM (active)
same,outcome,HaCat [1],inactive
same,Potency,KB-3-1,18.4 µM (active)
same,Potency,NIH3T3 [2],23.4 µM (active)
same,outcome,NIH3T3 [2],inactive
same,outcome,HACAT [3]; [5],inactive
same,outcome,NIH3T3 [4],inactive
same,Potency,C33A,inactive
same,Potency,CAOV3,inactive
same,Potency,CASKI,inactive
same,Potency,Es-2,inactive
same,Potency,HeLa,inactive
CC1=C2C(=O)O[C@@H](c3ccoc3)[C@]2(C)CCC1,max response,CRL-7250,-4.96%
same,outcome,CRL-7250,inactive
same,max response,HEK293,-8.51% and 3.13%
same,max response,HaCat [1],0.193%
same,max response,NIH3T3 [2],0.635% and 0.0895%
same,Potency,C33A,inactive
same,Potency,CAOV3,inactive
same,Potency,CASKI,inactive
same,Potency,Es-2,inactive
same,Potency,HeLa,inactive
CO[C@@H]1COCC[C@@H]1N[C@@H]1CC[C@@](C(=O)N2CCc3ncc(C(F)(F)F)cc3C2)(C(C)C)C1,outcome,CRL-7250,inactive
same,outcome,HEK293,inactive
same,outcome,HaCat [1],inactive
same,outcome,KB-3-1,inactive
same,max response,NIH3T3 [2],-6.53%
same,outcome,HACAT [3]; at 17.4 µM (top of the series),inactive
same,outcome,HACAT [3]; at 44.8 µM (top of the series),inactive
same,Potency,HEK293T,inactive
same,Potency,C33A,inactive
same,Potency,CAOV3,inactive
same,Potency,CASKI,inactive
same,Potency,Es-2,inactive
same,Potency,HeLa,inactive
CC(C)(O)CNc1nc(Nc2ccnc(C(F)(F)F)c2)nc(-c2cccc(C(F)(F)F)n2)n1,max response,CRL-7250,-2.34% and 1.41%
same,Potency,HEK293,14.8 µM (active)
same,outcome,HaCat [1],inactive
same,max response,KB-3-1,4.85%
same,max response,NIH3T3 [2],3.44% and -5.61%
same,outcome,HACAT [3]; at 17.4 µM (top of the series),inactive
same,outcome,HACAT [3]; at 44.8 µM (top of the series),inactive
same,Potency,C33A,inactive
same,Potency,CAOV3,inactive
same,Potency,CASKI,inactive
same,Potency,Es-2,inactive
same,Potency,HeLa,inactive
O=C(Nc1cccnn1)N1CCC(=Cc2cccc(Oc3ccc(C(F)(F)F)cn3)c2)CC1,max response,CRL-7250,-4.32%
same,Potency,HEK293,8.2 µM (active) and 13.2 µM (active)
same,max response,HaCat [1],-13.4%
same,outcome,HaCat [1],inactive
same,max response,NIH3T3 [2],-5.09% and -8.67%
same,outcome,HACAT [3]; [5],inactive
same,Potency,CAOV3,inactive
same,Potency,Es-2,inactive
same,Potency,HeLa,inactive
C[C@]12C=CC(=O)C=C1CC[C@@H]1[C@@H]2[C@@H](O)C[C@@]2(C)[C@H]1CC[C@]2(O)C(=O)COC(=O)CCC(=O)O,max response,CRL-7250,2.71%
same,max response,HEK293,-0.357%
same,outcome,HaCat [1],inactive
same,max response,KB-3-1,2.8%
same,outcome,KB-3-1,inactive
same,outcome,NIH3T3 [2],inactive
same,outcome,HACAT [3]; [5],inactive
same,outcome,NIH3T3 [4],inactive
same,Potency,C33A,inactive
same,Potency,CAOV3,inactive
same,Potency,CASKI,inactive
same,Potency,Es-2,inactive
same,Potency,HeLa,inactive

# Reference: PubChem BioAssay (NCATS)
